# Results filed as inconclusive are left out. Active and inactive are the calls of the source. How the source made its calls: active means hit-call score of the fitted dose curve at least 0.9, where 1 is the maximum; inconclusive means response in the unintended direction; inactive means score below 0.9.
# Read-out: Cytochrome P450 3A4 (Homo sapiens) (UniProt P08684)
# Test: CLD_CYP3A4_6hr: CellzDirect (CLD) Gene Expression Assay for xenobiotic metabolism (CYP3A4) at 6 hours (AID 2283680)
# Method: CLD_6hr is a cell-based, multiplexed-readout assay that uses hepatocyte, a human liver primary cell, with measurements taken at 6 hours after chemical dosing in a 96-well plate.CLD_CYP3A4_6hr is one of 16 assay component(s) measured or calculated from the CLD_6hr assay. It is designed to make measurements of mRNA induction, a form of inducible reporter, as detected with chemiluminescence signals by Quantitative Nuclease Protection Assay (qNPA) technology.Data from the assay component CLD_CYP3A4_6hr was analyzed at the endpoint, CLD_CYP3A4_6hr, in the positive analysis fitting direction relative to DMSO as the negative control and baseline of activity. Using a type of inducible reporter, gain-of-signal activity can be used to understand changes in the reporter gene as they relate to the gene CYP3A4. Furthermore, this assay endpoint can be referred to as a primary readout. To generalize the intended target to other relatable targets, this assay endpoint is annotated to the cyp intended target family, where subfamily is xenobiotic metabolism.
# Human hepatocyte cultures were treated daily for two consecutive days with fresh dosing solutions containing appropriate concentrations of the 320 ToxCast chemicals (chemical identities were blinded to CellzDirect and other ToxCast collaborators), vehicle control (0.2% DMSO), and positive control inducers as summarized in Table 1. Due to the large number of treatment groups and chemicals examined, the ToxCast chemicals were divided into two groups (spanning two independent cultures of hepatocytes from separate donor preparations (Hu778: ToxCast plates 1 and 2; Hu776: ToxCast plates 3 and 4). Each preparation of human hepatocyte cultures was treated with respective vehicle control, medium only control, set of six positive controls/reference chemicals for the five hepatic receptor pathways, and a subset of eight of the ToxCast chemicals (indoxacarb, pyrithiobac-sodium, norflurazon, cyhalofop-butyl, methomyl, thiram, acetochlor, and propiconazole). These replicate data, coupled with internal replicates designed within the blinded ToxCast chemical library, provided additional data to evaluate interindividual differences between hepatocyte preparations and their potential impact on chemical profiles.Cell morphology and integrity were evaluated using phase-contrast microscopy as an indicator of hepatocyte cell health (Tyson & Green, 1987). Cultures for each treatment group (i.e., media, vehicle [0.2% DMSO], positive control inducers [multiple concentrations], and the ToxCast chemicals [multiple concentrations]) were observed and cell morphology was assessed relative to vehicle control cultures at each harvest time point (0, 6, 24, or 48 h). […] Images were evaluated at the conclusion of the study to assess changes in cell integrity and account for the effects of chemical exposure on uncharacteristic changes in concentration-dependent gene expression profiles. The results from these determinations of apparent cytotoxicity were annotated (yes/no) alongside the corresponding qNPA data for reference.At the conclusion of each treatment period, hepatocyte cultures (96-well) were washed with 1 volume of HBSS, lysed by addition of 25 ul ArrayPlate lysis buffer (HTG, Tucson, AZ), and 70 ul/well of Denaturation Oil, denatured by incubation at 95C for 10 min, and frozen at approximately -70C until analysis by nuclease protection assay (qNPA) (Roberts et al., 2007). For qNPA analysis, cell lysates were thawed at 50C for approximately 30 min, qNPA probes were added, and samples were incubated at 95C for 10 min to begin the detection process by denaturing the target RNA, dissociating the duplexes and secondary structure hybridization. At the conclusion of the hybridization period, S1 nuclease reagent was added to each sample to digest all nonprotected nucleotides at 50C for 60-90 min. […]
# Cytochrome P450 3A4 (Homo sapiens), sequence (P08684 whole entry, looked up): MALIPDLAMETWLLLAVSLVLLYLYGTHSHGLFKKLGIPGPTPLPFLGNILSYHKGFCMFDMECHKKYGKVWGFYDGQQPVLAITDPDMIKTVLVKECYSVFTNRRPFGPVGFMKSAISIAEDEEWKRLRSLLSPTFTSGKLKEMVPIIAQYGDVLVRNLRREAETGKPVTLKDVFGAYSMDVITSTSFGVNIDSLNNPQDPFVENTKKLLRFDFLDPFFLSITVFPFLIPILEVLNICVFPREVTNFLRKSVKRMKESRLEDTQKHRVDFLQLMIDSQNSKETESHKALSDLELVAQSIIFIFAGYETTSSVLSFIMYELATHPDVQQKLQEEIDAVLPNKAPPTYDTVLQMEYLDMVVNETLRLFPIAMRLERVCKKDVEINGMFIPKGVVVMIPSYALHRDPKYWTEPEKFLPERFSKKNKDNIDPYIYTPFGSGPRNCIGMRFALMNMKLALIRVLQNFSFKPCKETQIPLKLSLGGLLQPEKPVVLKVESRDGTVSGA
SMILES,outcome,AC50
COC(=O)c1c(C(F)F)nc(C(F)(F)F)c(C2=NCCS2)c1CC(C)C,inactive,
COCc1cnc(C2=NC(C)(C(C)C)C(=O)N2)c(C(=O)O)c1 (stereo not given),inactive,
CSC(=O)c1c(C(F)F)nc(C(F)(F)F)c(C(=O)SC)c1CC(C)C,inactive,
Cc1cc(C)nc(Nc2ccccc2)n1,inactive,
CCCN(CC)CC1COC2(CCC(C(C)(C)C)CC2)O1 (stereo not given),inactive,
C=CCOC(=O)C(C)(C)OC(=O)c1cc(-n2c(=O)cc(C(F)(F)F)n(C)c2=O)ccc1Cl,,0.29 µM (active)
COP(=S)(OC)SCn1nnc2ccccc2c1=O,,0.975 µM (active)
CCCC(=NOCC)C1=C(O)CC(CC(C)SCC)CC1=O (stereo not given),,20 µM (active)
COC(=O)NC(=S)Nc1ccccc1NC(=S)NC(=O)OC,inactive,
CC(C)NC(=O)N1CC(=O)N(c2cc(Cl)cc(Cl)c2)C1=O,inactive,
CC1(C)CCC(=Cc2ccc(Cl)cc2)C1(O)Cn1cncn1 (stereo not given),inactive,
CS(=O)(=O)c1ccc(C(=O)C2C(=O)CCCC2=O)c([N+](=O)[O-])c1,inactive,
COC(=O)NS(=O)(=O)c1ccc(N)cc1,inactive,
CC1(C)C(C(=O)OC(C#N)c2cccc(Oc3ccccc3)c2)C1(C)C (stereo not given),,3.71 µM (active)
CC(C)(C)C(=O)C(Oc1ccc(Cl)cc1)n1cncn1 (stereo not given),,0.434 µM (active)
COP(=S)(OC)Oc1ccc([N+](=O)[O-])c(C)c1,inactive,
CCSC(=O)N1CCCCCC1,inactive,
COc1ccc(-c2ccccc2)cc1NNC(=O)OC(C)C,inactive,
CNC(=O)N(C)c1nnc(C(C)(C)C)s1,inactive,
COc1cc(Cl)c(OC)cc1Cl,inactive,

SMILES,outcome,AC50
CCCCOCN(C(=O)CCl)c1c(CC)cccc1CC,inactive,
CC(C)Oc1cccc(NC(=O)c2ccccc2C(F)(F)F)c1,inactive,
O=C(O)c1c(Cl)ccc2cc(Cl)cnc12,inactive,
N#CN=C1SCCN1Cc1ccc(Cl)nc1,inactive,
CC(C)Nc1nc(Cl)nc(NC(C)C)n1,,20 µM (active)
CCCCC(O)(Cn1cncn1)c1ccc(Cl)cc1Cl (stereo not given),inactive,
CCOP(=O)(OCC)Oc1nc(Cl)c(Cl)cc1Cl,,9.77 µM (active)
CCOc1nc(C(Cl)(Cl)Cl)ns1,inactive,
CC(C)N1C(=O)N(c2ccccc2)CSC1=NC(C)(C)C,inactive,
CC(C)=CC1C(C(=O)OCc2coc(Cc3ccccc3)c2)C1(C)C (stereo not given),inactive,
CCCCC(C#N)(Cn1cncn1)c1ccc(Cl)cc1 (stereo not given),,2.99 µM (active)
CC1(C)CON(Cc2ccccc2Cl)C1=O,,1.89 µM (active)
Cc1c(COC(=O)[C@@H]2[C@H](/C=C(\Cl)C(F)(F)F)C2(C)C)cccc1-c1ccccc1,,3.44 µM (active)
Cc1cnc(C2=NC(C)(C(C)C)C(=O)N2)c(C(=O)O)c1 (stereo not given),inactive,
N#Cc1c(Cl)cccc1Cl,inactive,
CCOc1nc(F)cc2nc(S(=O)(=O)Nc3c(Cl)cccc3Cl)nn12,inactive,
COCC(C)N(C(=O)CCl)c1c(C)csc1C (stereo not given),inactive,
CO/N=C(/C1=NOCCO1)c1ccccc1Oc1ncnc(Oc2ccccc2Cl)c1F,inactive,
CCOP(=S)(OCC)Oc1nc(Cl)n(C(C)C)n1,,0.466 µM (active)
CCOC(=O)C(C)OC(=O)c1cc(Oc2ccc(C(F)(F)F)cc2Cl)ccc1[N+](=O)[O-] (stereo not given),,4.03 µM (active)
